Results as given in the antibiotic and cytotoxicity screens of Wong et al. (2023).
The campaign covered roughly 39,000 compounds. About 3,300 (8.5%) were called active. Shown is part of a subset that was picked to be rich in actives.

System: HepG2
Assay: cytotoxicity call (relative viability < 0.9)
Conditions: 10 µM

Compound	cytotoxicity call
C[C@@H]1CCCCO[C@@H](CN(C)C(=O)Nc2ccc(F)cc2)[C@@H](C)CN([C@H](C)CO)C(=O)c2cc(NC(=O)Nc3ccc(C(F)(F)F)cc3)ccc2O1	inactive
C=CC[C@H](Nc1ccccc1C)c1ccc(Cl)cc1	inactive
Cc1ccc(S(=O)(=O)Nc2ccc3c(c2)CC(=O)N([C@H](C)CO)C[C@H](C)[C@@H](CN(C)S(=O)(=O)c2ccccc2)O3)cc1	inactive
COc1ccc(CN(C)C[C@H]2OCCCC[C@@H](C)Oc3ccc(NC(=O)NC(C)C)cc3C(=O)N([C@H](C)CO)C[C@@H]2C)cc1	inactive
COc1ccc(S(=O)(=O)N(C)C[C@H]2OCCCC[C@@H](C)Oc3ccc(NC(=O)NC4CCCCC4)cc3C(=O)N([C@@H](C)CO)C[C@H]2C)cc1	active
CN1C(=O)c2cc(NC(=O)C3CCOCC3)ccc2OC[C@H]2O[C@H](CC(=O)NCc3ccccc3F)CC[C@H]21	inactive
C[C@@H]1CN([C@H](C)CO)C(=O)c2cc(NC(=O)Cc3cn(C)c4ccccc34)ccc2O[C@@H]1CN(C)Cc1ccc(Cl)c(Cl)c1	active
C[C@H]1CN([C@@H](C)CO)C(=O)c2cc(NC(=O)CCCCCC(=O)Nc3ccccc3N)ccc2O[C@@H]1CN(C)C(=O)Nc1ccc(C(F)(F)F)cc1	inactive
Cc1ccc(S(=O)(=O)N[C@@H]2CC[C@H](CC(=O)N3CCC(Cc4ccccc4)CC3)O[C@@H]2CO)cc1	inactive
CCS(=O)(=O)N1C[C@]2(CCN(CC2)Cc2cccc(c2)OC)c2c(n(c3cc(ccc23)OC)C)[C@@H]1CO	inactive
C[C@H]1CCCCO[C@H](CN(C)C(=O)Nc2ccc(C(F)(F)F)cc2)[C@@H](C)CN([C@@H](C)CO)C(=O)c2cc(NS(=O)(=O)c3cccs3)ccc2O1	inactive
COc1ccc(CN(C)C[C@H]2OCCCC[C@@H](C)Oc3ccc(NC(=O)C4CCCCC4)cc3C(=O)N([C@@H](C)CO)C[C@H]2C)cc1	inactive
CCS(=O)(=O)Nc1ccc2c(c1)C(=O)N(C)[C@@H]1CC[C@@H](CC(=O)NCc3ccccc3F)O[C@H]1CO2	inactive
CO[C@@H]1CN(C)C(=O)c2cc(NC(=O)Nc3cccc(Cl)c3)ccc2OC[C@H](C)N(C(=O)Nc2c(C)noc2C)C[C@@H]1C	inactive
COc1cccc(S(=O)(=O)Nc2ccc3c(c2)[C@@H]2C[C@@H](CC(=O)NCC(F)(F)F)O[C@@H](CO)[C@@H]2O3)c1	inactive
N=C(CN1CCCCC1)NO	inactive
COc1ccc(CCNC(=O)c2cc3c(=O)n4cccc(C)c4nc3n(CCCN3CCOCC3)c2=N)cc1	active
C[C@@H]1CCCCO[C@@H](CN(C)C(=O)CCCN(C)C)[C@H](C)CN([C@@H](C)CO)C(=O)c2cc(N(C)C)ccc2O1	inactive
O=C(O)c1c(Br)c(Br)c(Br)c(Br)c1-c1c2ccc(=O)cc-2oc2cc(O)ccc12	inactive
C[C@@H]1CCCCO[C@H](CN(C)S(=O)(=O)c2cccs2)[C@@H](C)CN([C@@H](C)CO)C(=O)c2cc(NC(=O)Nc3ccc(C(F)(F)F)cc3)ccc2O1	active

Compound	cytotoxicity call
Cc1ccccc1S(=O)(=O)N1C[C@H](O)COC[C@@H]2O[C@@H](CC(=O)N3CCC(Cc4ccccc4)CC3)CC[C@H]21	inactive
C[C@@H]1CN([C@@H](C)CO)C(=O)c2cc(NS(=O)(=O)c3ccc(Cl)cc3)ccc2O[C@H]1CN(C)Cc1ccc(-c2ccccc2)cc1	inactive
NCc1c[nH]nc1-c1ccccc1	inactive
C[C@H]1CCCCO[C@@H](CN(C)C(=O)c2ccccc2)[C@@H](C)CN([C@@H](C)CO)C(=O)c2cc(NC(=O)C3CCCCC3)ccc2O1	inactive
O=c1[nH]ccn(-c2ccccc2)c1=O	active
COc1ccc([C@@H]([C@H](Cc2ccccc2)OC(C)=O)N2C[C@@H]3C(=NO[C@H]3[C@@H](OC(C)=O)c3ccccc3)[C@@H]2Cc2ccccc2)cc1	inactive
COc1ccc([Si](C)(C)[C@H]2[C@H](CCO)O[C@@]3(C(=O)N(Cc4cccc(N5C(=O)c6cccc7cccc5c67)c4)c4ccccc43)[C@@H]2C)cc1	active
C[C@@H]1CCCCO[C@@H](CN(C)C(=O)c2ccncc2)[C@@H](C)CN([C@@H](C)CO)C(=O)c2cc(NC(=O)C3CCCCC3)ccc2O1	inactive
CC(C)NC(=O)Nc1cccc2c1O[C@@H](CN(C)S(=O)(=O)c1ccc(Cl)cc1)[C@@H](C)CN([C@H](C)CO)C2=O	inactive
COc1ccc(S(=O)(=O)Nc2ccc3c(c2)C(=O)N([C@@H](C)CO)C[C@H](C)[C@@H](CN(C)Cc2ccc(Oc4ccccc4)cc2)O3)cc1	inactive
O=c1c(O)c(-c2ccc(O)c(O)c2)oc2c(O[C@@H]3O[C@H](CO)[C@H](O)[C@@H](O)[C@H]3O)c(O)cc(O)c12	active
C[C@@H]1CCCCO[C@H](CN(C)C(=O)NC2CCCCC2)[C@@H](C)CN([C@H](C)CO)C(=O)c2cc(NC(=O)Cc3ccccc3)ccc2O1	inactive
C[C@@H]1CCCCO[C@H](CN(C)Cc2ccc3c(c2)OCO3)[C@@H](C)CN([C@@H](C)CO)C(=O)c2cc(NS(=O)(=O)c3ccc(F)cc3)ccc2O1	active
CN1N=C2CCN(C(=O)[C@@H](COCc3ccccc3)NC(=O)C(C)(C)N)C[C@@]2(Cc2ccccc2)C1=O	inactive
Cn1cc(CN2CCC(C(=O)N[C@@H](c3ccc(F)cc3)c3ccc4ccccc4n3)CC2)c2ccccc21	active
C[C@@H]1CN([C@H](C)CO)C(=O)c2cc(NS(=O)(=O)c3ccc(Cl)cc3)ccc2O[C@@H](C)CCCCO[C@H]1CN(C)C(=O)Nc1ccc2c(c1)OCO2	inactive
COc1ccc([Si](C)(C)[C@H]2[C@H](CCn3cc(CCO)nn3)O[C@@]3(C(=O)N(Cc4cccc(N5C(=O)c6cccc7cccc5c67)c4)c4ccccc43)[C@@H]2C)cc1	inactive
C[C@H]1CN([C@@H](C)CO)C(=O)c2cc(NC(=O)Nc3cccc4ccccc34)ccc2O[C@@H]1CN(C)Cc1ccc(C(=O)Nc2ccccc2N)cc1	inactive
C[C@H]1CN([C@@H](C)CO)C(=O)c2cc(NC(=O)Cn3cnnn3)ccc2O[C@@H]1CN(C)S(=O)(=O)c1cn(C)cn1	inactive
Cc1cc2nc3c(=O)[nH]c(=O)nc-3n(C[C@H](O)[C@H](O)[C@H](O)COP(=O)(O)O)c2cc1C	inactive

Compound	cytotoxicity call
Cc1noc(C)c1NC(=O)N(C)C[C@H]1OCCCC[C@@H](C)Oc2ccc(NC(=O)Nc3ccccc3)cc2C(=O)N([C@@H](C)CO)C[C@H]1C	inactive
C[C@H](CO)N1C[C@H](C)[C@@H](CN(C)Cc2ccc(Oc3ccccc3)cc2)Oc2c(NC(=O)Nc3cccc4ccccc34)cccc2C1=O	active
CCO[C@H]1OC(C(=O)N2CCN(Cc3ccc4c(c3)OCO4)CC2)=C[C@@H](C)[C@@H]1CCCOC(=O)NCCCCCC(=O)NO	inactive
CCS(=O)(=O)NCC[C@@H]1CC[C@@H](NC(=O)Cc2ccccn2)[C@@H](CO)O1	inactive
CN(C)C(=O)c1ccc(-c2cccc(-c3nc(C(=O)NC4CCC4)cc4c3[C@H](CCO)N([S@@](=O)C(C)(C)C)C4)c2)cc1	inactive
C[C@H]1CCCCO[C@@H](CN(C)C(=O)Nc2ccc(F)cc2)[C@@H](C)CN([C@@H](C)CO)C(=O)c2cc(NC(=O)Nc3ccccc3)ccc2O1	inactive
CC(C)NC(=O)Nc1ccc2c(c1)C(=O)N([C@H](C)CO)C[C@@H](C)[C@@H](CN(C)C(=O)Nc1ccc(C(F)(F)F)cc1)OCCCC[C@@H](C)O2	active
C[C@@H]1CCCCO[C@@H](CN(C)C(=O)Nc2ccc(C(F)(F)F)cc2)[C@H](C)CN([C@H](C)CO)C(=O)c2cc(NS(C)(=O)=O)ccc2O1	inactive
C[C@@H]1CCCCO[C@H](CN(C)C(=O)Nc2ccc(F)cc2)[C@@H](C)CN([C@H](C)CO)C(=O)c2cc(NC(=O)NC3CCCCC3)ccc2O1	inactive
C[C@@H]1CN([C@H](C)CO)C(=O)Cc2cc(NC(=O)Cc3ccccc3)ccc2O[C@H]1CN(C)Cc1ccc(C(F)(F)F)cc1	inactive
CCOC(=O)[C@H]1C/C=C/C[C@H](C(=O)OCC)C(=O)O[C@H]2[C@@H](OC)O[C@H](CO)[C@@H](OC(=O)c3c(OC)cccc3OC)[C@@H]2OC1=O	inactive
O=C(C[C@@H]1C[C@H]2c3cc(NC(=O)Nc4ccccc4)ccc3O[C@H]2[C@H](CO)O1)NCCN1CCCCC1	inactive
Cc1noc(C)c1NC(=O)N(C)C[C@H]1OCCCC[C@@H](C)Oc2ccc(NS(=O)(=O)c3ccc(F)cc3)cc2C(=O)N([C@@H](C)CO)C[C@H]1C	inactive
CCCCCCCCCCCCCCCCOc1nc2ccc(C)cc2c(=O)o1	inactive
C[C@@H]1CN([C@H](C)CO)C(=O)Cc2cc(NS(=O)(=O)c3ccc(F)cc3)ccc2O[C@H]1CN(C)S(=O)(=O)c1ccccc1	inactive
C[C@@H]1CN([C@@H](C)CO)S(=O)(=O)c2ccc(C#CC3CC3)cc2O[C@H]1CN(C)C(=O)Cc1ccncc1	inactive
C[C@@H]1CN([C@@H](C)CO)C(=O)c2cccc(NC(=O)c3nc4ccccc4s3)c2O[C@H]1CN(C)Cc1ccc(C(=O)Nc2ccccc2N)cc1	inactive
Cc1noc(C)c1NC(=O)Nc1ccc2c(c1)CC(=O)N([C@H](C)CO)C[C@@H](C)[C@@H](CN(C)Cc1ccc(Cl)c(Cl)c1)O2	inactive
